Assay [1] is described as follows: blockers of polyQ-driven CASP3 activation – cell-based (AID 1583). Conditions: polyglutamine-induced caspase-3 activation, cell assay; stronger effect = higher value;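 tested at 10 µM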.
Assay [2] in a line: yeast 75Q aggregation reduction – 75Q-TubU reporter (AID 1593). As to conditions: Yeast 75Q polyglutamine aggregation reporter.
Assay [3] is described as follows: blockers of cytochrome c efflux from mitochondria – biochemical, purified mitochondria (AID 1603).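 Also: mouse liver mitochondria challenged with calcium chloride; signal normalized to the plate average as 100%.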 Conditions: stronger effect = lower value.
Assay [4] can be described thus: polyglutamine aggregate formation blockers (AID 1604). As to conditions: polyglutamine-induced protein aggregation inhibition assay; stronger effect = higher value; tested at 2.5 µM.
Assay [5] in a line: glutamate transport activators, MN-1 cells, MN-1 cell line (AID 1612).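 Also: tested at 1 µM final; 0% = mean of DMSO vehicle wells on each plate; positive means more glutamate uptake than control and negative means less.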 Conditions: MN-1 motor neuron cells, stronger effect = higher value.
A short description of assay [6]: GFP-Q80 aggregate reduction, neuronal-like cells, cell-based, NGF-treated PC12, GFPQ80 (AID 1614).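 Also: lower means fewer inclusions and 0 means no inclusions at all.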 As to conditions: PC12 NGF-treated GFP-polyQ80 inclusion reduction.
A short description of assay [7]: 75Q-TubH aggregate inhibition, S. cerevisiae, yeast (AID 1616). Conditions: S. cerevisiae 75Q-TubH polyglutamine aggregation suppression; stronger effect = higher value.
The nature of assay [8]: EMT-state selective cytotoxicity in co-culture – imaging, PC-3E GFP, TEM4-18 mCherry, primary screen (AID 1345086).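 As to all read-outs here: cells exposed to compound for 72 h before imaging.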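 As to red/green cell ratio (normalised): normalised mesenchymal count divided by normalised epithelial count so high means epithelial killing.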 Conditions: PC-3E GFP / TEM4-18 mCherry co-culture, imaging cell counts, at 1 µM; for red/green cell ratio (normalised): actives lie on both sides, counts scaled to control wells, 1 = unselective.
Assay [9] addresses Mitogen-activated protein kinase 7 (Homo sapiens) (UniProt Q13164). As to the kind of experiment: Gal4-ERK5 driven luciferase induction – cell-based, HTS, primary screen (AID 1508626;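 active = luciferase signal above three times the same-plate solvent-only control wells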;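 also: luciferase driven by Gal4-ERK5 fusion binding five Gal4 sites before minimal TATA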). As to conditions: HeLa Gal4-ERK5 transactivation, 18 h, at 5 µM, stronger effect = higher value.
Assay [10] in a line: restoration of touch response, mutant HTT neurons – whole organism, C. elegans mechanosensory neurons, N-terminal huntingtin (AID 1599). Conditions: C. elegans polyQ-huntingtin mechanosensory neurons, stronger effect = higher value.
Assay [11] is described as follows: rescue of PC12 cells from polyQ htt toxicity – LDH release (AID 1610). Conditions: PC12 mutant huntingtin toxicity, final LDH at 4 uM, stronger effect = lower value.
The nature of assay [12]: P. berghei load reduction in hepatocytes – cell-based, HepG2, luciferase luminescence, HepG2 viability, primary screen (AID 624349; in the data active = parasite load remaining mostly below about 12%, no sharp cut-off; inactive = mostly above about 10%;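 also: 100% = mean of DMSO negative control wells on the same plate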). As to conditions: P. berghei liver stage in HepG2, luciferase luminescence, concentration not given here; parasite load remaining: stronger effect = lower value; viability: measured here: HepG2 viability without parasites.
Assay [13] concerns Aerobactin synthetase IucA (Klebsiella pneumoniae). Kind of assay: inhibition of K. pneumoniae IucA enzyme – biochemical, Tocris library, absorbance (AID 1345561; call rule not given here;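 also: 100% = enzyme without compound and 0% = no enzyme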). As to conditions: purified IucA enzyme assay, absorbance (OD) read-out; stronger effect = lower value;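 tested at 8 µM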.
A short description of assay [14]: viability loss in pontine glioma line – cell-based, SU-DIPG-XVII, MIPE5.0, CellTiter-Glo, qHTS, dose response (AID 1347060; cut-off not given, nearly all actives have AC50 up to about 26 µM;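 also: cells exposed to compound for 48 hours before viability readout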). Conditions: CellTiter-Glo ATP luminescence. For orientation: ATP-based viability assays read luminescence as a measure of living cells.
Assay [15] can be described thus: viability loss in pontine glioma line – cell-based, SU-DIPG-XIII, MIPE4.0, CellTiter-Glo, qHTS, dose response (AID 1347061; cut-off not given, nearly all actives have AC50 up to about 37 µM;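 also: cells exposed to compound for 48 hours before readout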). Conditions: CellTiter-Glo ATP luminescence.
Assay [16] in a line: viability loss in pontine glioma line – cell-based, JHH-DIPG-1, MIPE4.0, CellTiter-Glo, qHTS, dose response (AID 1347062; cut-off not given, nearly all actives have AC50 up to about 27 µM;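 also: cells exposed to compound for two days before readout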). Conditions: JHH-DIPG-1 viability, CellTiter-Glo ATP luminescence.
The nature of assay [17]: viability loss in pontine glioma line – cell-based, SU-DIPG-IV, MIPE4.0, CellTiter-Glo, qHTS, dose response (AID 1347063; cut-off not given, nearly all actives have AC50 up to about 30 µM;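 also: compound exposure lasted 48 hours before the viability readout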). As to conditions: CellTiter-Glo ATP luminescence.
Assay [18] in a line: viability loss in pontine glioma line – cell-based, SU-DIPG-XIII, MIPE5.0, CellTiter-Glo, qHTS, dose response (AID 1347064; cut-off not given, nearly all actives have AC50 up to about 23 µM;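 also: cells exposed to compound for 48 hours before the viability read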). Conditions: CellTiter-Glo ATP luminescence.
Assay [19] is described as follows: viability loss in pontine glioma line – cell-based, SU-DIPG-XXV, MIPE5.0, CellTiter-Glo, qHTS, dose response (AID 1347065; cut-off not given, nearly all actives have AC50 up to about 26 µM;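 also: cells exposed to compound for 48 hours before ATP readout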). As to conditions: CellTiter-Glo ATP luminescence.
Assay [20] in a line: growth inhibition of DIPG cells – cell-based, MIPE4.0 library, CellTiter-Glo luminescence, qHTS (AID 1347066; cut-off not given, nearly all actives have AC50 up to about 30 µM;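 also: cells exposed to compound for 48 hours before readout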). As to conditions: SU-DIPG-VI viability, CellTiter-Glo ATP luminescence.
A short description of assay [21]: JHH-DIPG-1 glioma cell viability, MIPE5.0 library, CellTiter-Glo luminescence, qHTS (AID 1347067; cut-off not given, nearly all actives have AC50 up to about 26 µM;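 also: cells exposed to compound for 48 hours before readout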). As to conditions: JHH-DIPG-1 glioma viability, CellTiter-Glo ATP luminescence.
A short description of assay [22]: growth inhibition of DIPG cells – cell-based, MIPE5.0 library, qHTS (AID 1347068; cut-off not given, nearly all actives have IC50 up to about 30 µM;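 also: cells exposed to compound for 48 hours before viability readout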). Conditions: SU-DIPG-XXV viability. (In general: In qHTS, concentration-response curves come from the screen itself.)
Assay [23] in a line: viability loss with induced miR-34 in A549 – imaging, A549 dox-inducible miR-34, nuclei and caspase counts, primary screen (AID 1347080;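 active = compounds whose cell count with miR-34 switched on is under 0.7 times the count with it off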). As to conditions: A549 miR-34 inducible, Hoechst nuclei count, 48 h.
The nature of assay [24]: galactose survival enhancers in mitochondrial complex I cybrids – cell-based, galactose medium, ATP luminescence, primary screen (AID 1645843;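 active = z-score of at least 1.8 in each of two replicates, scored against plate mean and spread of sample wells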;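 also: positive z means more ATP and so rescue of galactose-driven cybrid death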). As to conditions: complex I mutant cybrid cells, 72 h, stronger effect = higher value.
Where [25] appears, read: measured here: epithelial PC-3E GFP cell survival.
Setting [26] is: measured here: mesenchymal TEM4-18 mCherry cell survival.

“And” between values parts separate entries of the source, which are not always exact repeats. Equal entries are not always repeated. Inconclusive results are not listed. For some of these results: Entries with a potency or affinity are not part of this list. The source made the active and inactive calls.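 The calls were made as follows, unless noted: active = compounds killing one labelled cell type while sparing the other, by normalised counts and ratio limits, not self-fluorescent; inactive = the rest.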

Sequence of Mitogen-activated protein kinase 7 (Homo sapiens) (Q13164 whole entry, looked up, the tested form may be a part): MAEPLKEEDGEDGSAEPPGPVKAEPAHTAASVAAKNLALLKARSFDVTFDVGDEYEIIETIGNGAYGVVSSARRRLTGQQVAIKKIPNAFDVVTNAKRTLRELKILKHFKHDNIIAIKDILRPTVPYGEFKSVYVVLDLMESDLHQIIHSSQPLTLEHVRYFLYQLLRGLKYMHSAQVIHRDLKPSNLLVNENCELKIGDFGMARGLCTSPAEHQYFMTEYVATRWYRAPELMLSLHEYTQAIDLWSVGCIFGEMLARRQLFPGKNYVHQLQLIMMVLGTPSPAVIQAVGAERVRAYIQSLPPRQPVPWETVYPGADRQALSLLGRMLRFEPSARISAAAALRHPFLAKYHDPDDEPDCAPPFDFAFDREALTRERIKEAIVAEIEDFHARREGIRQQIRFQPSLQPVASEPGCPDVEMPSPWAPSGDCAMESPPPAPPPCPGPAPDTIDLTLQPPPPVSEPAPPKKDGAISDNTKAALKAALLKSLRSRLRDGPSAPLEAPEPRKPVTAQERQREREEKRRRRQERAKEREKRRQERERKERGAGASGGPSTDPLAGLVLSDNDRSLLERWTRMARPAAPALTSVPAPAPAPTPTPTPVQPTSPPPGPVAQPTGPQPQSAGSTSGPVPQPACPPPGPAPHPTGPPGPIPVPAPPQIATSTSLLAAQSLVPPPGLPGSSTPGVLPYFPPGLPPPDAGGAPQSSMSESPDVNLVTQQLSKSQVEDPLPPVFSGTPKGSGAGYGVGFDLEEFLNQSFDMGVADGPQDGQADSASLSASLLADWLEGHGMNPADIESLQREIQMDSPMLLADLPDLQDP

Take `CC1=C2C(=CO[C@H](C)[C@H]2C)C(=O)C(C(=O)O)=C1O`: the inhibition – broadly, the drop in the measured response relative to a control, in per cent – in assay [1] stood at 1.38%. The molecule also yielded a score in [2] of 0.74. Further, the cytochrome c release ratio in assay [3] came to 0.99. In assay [4], this molecule showed an inhibition of aggregation of 68.3%. In addition, the glutamate uptake change in assay [5] came to 33.3%. Besides, the inclusion score in [6] is 2. In assay [7], this molecule yielded an aggregation suppression score of 0.187. The red/green cell ratio (normalised) in assay [8] is 1.08 (inactive) and 1.06 (inactive) and 0.92 (inactive). Further, the normalised cell number in assay [8] (setting [25]) was 0.92 and 0.97 and 1.03; in [8] (setting [26]), 0.99 and 1.03 and 0.95. Also, in [9], the luciferase signal was 52 AU (inactive).
On to `CC(=O)OCC(=O)[C@@]1(O)[C@H](C)CC2C3CCC4=CC(=O)C=C[C@]4(C)[C@@]3(F)[C@@H](O)C[C@@]21C` (stereo partly specified), for which the inhibition in assay [1] is 52.6%. In [2], the score is 0.99. Further, the rescue above control in assay [10] worked out at 1.81. Further, in assay [3], the cytochrome c release ratio was 1.17. The inhibition of aggregation in [4] is 69.4%. Moreover, the normalised LDH release in assay [11] amounted to 0.545. In assay [5], this molecule gave a glutamate uptake change of 20.3%. The inclusion score in assay [6] stood at 2. Moreover, in assay [7], the aggregation suppression score worked out at 1.32. In assay [12], the parasite load remaining was 140% (inactive). For the same molecule, the viability – broadly, a per cent measure of how many cells are alive, often set against a control – in assay [12] stood at 73.1%. In addition, the red/green cell ratio (normalised) in assay [8] is 1.26 (inactive). Besides, the normalised cell number in assay [8] (setting [25]) was found to be 1.37; in assay [8] (setting [26]), 1.74.
As to `CC(C)[C@H](CO)Nc1nc(Nc2cccc(Cl)c2)c2ncn(C(C)C)c2n1`, in assay [13], the remaining activity – broadly, the signal under treatment as a percentage of the control signal – is 115% (inactive). The AC50 (as a rule, the concentration giving half of the maximal activity seen) in assay [14] was 14.8 µM (active); in [15] it was 20.9 µM (active); in [16], 16.6 µM (active); in [17] it was 14.8 µM (active); in [18] it was 14.8 µM (active); in [19], 7.42 µM (active). The figures for the half-maximal activity concentration (AC50) in assay [20] and in [21] were 20.9 µM (active) and 14.8 µM (active), respectively. Moreover, in assay [22], the IC50 (as a rule, the concentration that gives 50% inhibition) was 16.6 µM (active). Further, the fold change in [23] (stronger effect = lower value, cell number ratio, induced over uninduced) is 1.01 (inactive); in assay [23] (measured here: relative caspase fold change +Dox/-Dox) it was 0.968. The cell count in assay [23] (measured here: total cells with miR-34 induction, stronger effect = lower value) amounted to 1040; in assay [23] (measured here: total cells without miR-34 induction), 1030. Also, the z-score in [24] is -0.745 (inactive).
For the molecule `COC(=O)C(N)CS` (stereo unspecified), the inhibition in assay [1] is -5.77%. The molecule also gave a score in assay [2] of 1.37. In [10], this molecule had a rescue above control of -5.25. Further, in [3], the cytochrome c release ratio came out at 1.33. In addition, the inhibition of aggregation in assay [4] is 74.2%. For the same molecule, in [5], the glutamate uptake change turned out to be 10.6%. The molecule also registered an inclusion score in assay [6] of 2. In [7], this molecule had an aggregation suppression score of 1.19. Moreover, in assay [12], the parasite load remaining was 102% (inactive) and the viability is 69.9%. For the same molecule, the red/green cell ratio (normalised) in assay [8] is 0.97 (inactive). The normalised cell number in assay [8] (setting [25]) was 1.14. In assay [8] (setting [26]), the normalised cell number turned out to be 1.11.
Consider `CC[C@H](C)C(=O)O[C@H]1CCC=C2C=C[C@H](C)C(CCC3C[C@@H](O)CC(=O)O3)[C@H]21` (stereo partly specified), for which the inhibition in [1] is -3.44%. The same molecule yielded a score in assay [2] of 0.88. Also, the rescue above control in assay [10] is -3.11. For the same molecule, the cytochrome c release ratio in assay [3] stood at 1.24. Moreover, the inhibition of aggregation in [4] came to 31.8%. In assay [5], this molecule came in with a glutamate uptake change of 12.1%. Also, the aggregation suppression score in assay [7] is 0.746. Further, the red/green cell ratio (normalised) in [8] is 0.93 (inactive). Besides, the normalised cell number turned out to be 0.95 in assay [8] (setting [25]) and 0.89 in assay [8] (setting [26]).
With `COc1ccc(-c2cc(=O)c3c(O)cc(O[C@@H]4O[C@H](CO[C@H]5O[C@H](C)[C@@H](O)[C@H](O)[C@@H]5O)[C@@H](O)[C@H](O)[C@H]4O)cc3o2)cc1O`, in assay [1], the inhibition turned out to be 25.9%. Besides, in assay [2], the score amounted to 2.29. In assay [10], this molecule showed a rescue above control of -9.51. Further, the cytochrome c release ratio in assay [3] worked out at 0.94. Further, the inhibition of aggregation in assay [4] stood at 75%. In [5], this molecule displayed a glutamate uptake change of 6.61%. In addition, the inclusion score in assay [6] was determined as 2. Moreover, in [7], the aggregation suppression score came out at 1.82. In addition, in [12], the parasite load remaining is 42.5% (inactive) and the viability is 98.3%. Also, the red/green cell ratio (normalised) in assay [8] is 0.86 (inactive). Further, the normalised cell number in [8] (setting [25]) is 1.13. For the same molecule, the normalised cell number in assay [8] (setting [26]) stood at 0.98.

Values taken from PubChem BioAssay.
